Test results taken from ChEMBL document CHEMBL1961873, “Compounds: GSK PKIS; Assays: Nanosyn kinase panel” (2012).

Experiments:
[1] = molecular target: Tyrosine-protein kinase CSK (Homo sapiens) (UniProt P41240); conditions: at 1 µM;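 further: each value is an averaged inhibition reading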
[2] = molecular target: T1, Discoidin domain-containing receptor 2 (Homo sapiens) (UniProt Q16832); conditions: at 0.1 µM
T1 sequence (whole entry): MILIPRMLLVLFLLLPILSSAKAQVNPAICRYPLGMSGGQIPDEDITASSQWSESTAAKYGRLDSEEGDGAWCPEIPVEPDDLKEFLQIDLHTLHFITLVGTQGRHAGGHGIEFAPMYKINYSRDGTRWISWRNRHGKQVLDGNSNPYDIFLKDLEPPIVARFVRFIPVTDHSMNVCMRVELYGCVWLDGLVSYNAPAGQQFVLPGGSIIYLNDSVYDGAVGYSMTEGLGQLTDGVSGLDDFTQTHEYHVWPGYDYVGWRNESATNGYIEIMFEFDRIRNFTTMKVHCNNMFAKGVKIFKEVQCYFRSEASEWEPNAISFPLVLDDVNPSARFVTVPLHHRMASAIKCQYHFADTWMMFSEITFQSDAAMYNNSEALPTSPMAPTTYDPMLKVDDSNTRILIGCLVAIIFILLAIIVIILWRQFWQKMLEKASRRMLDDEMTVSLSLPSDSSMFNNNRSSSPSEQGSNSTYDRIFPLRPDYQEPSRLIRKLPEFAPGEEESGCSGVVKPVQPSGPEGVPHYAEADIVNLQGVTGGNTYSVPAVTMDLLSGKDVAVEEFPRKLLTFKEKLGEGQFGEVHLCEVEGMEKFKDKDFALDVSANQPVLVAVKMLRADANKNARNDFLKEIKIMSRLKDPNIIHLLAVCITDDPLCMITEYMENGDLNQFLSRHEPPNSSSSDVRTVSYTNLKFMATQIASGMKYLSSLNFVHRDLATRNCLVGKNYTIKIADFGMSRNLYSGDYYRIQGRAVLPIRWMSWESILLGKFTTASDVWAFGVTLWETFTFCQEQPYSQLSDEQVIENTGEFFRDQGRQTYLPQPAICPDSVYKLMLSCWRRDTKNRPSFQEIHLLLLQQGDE

[3] = molecular target: T1, Discoidin domain-containing receptor 2 (Homo sapiens); conditions: at 1 µM
[4] = molecular target: Epidermal growth factor receptor (Homo sapiens) (UniProt P00533); conditions: at 0.1 µM
[5] = molecular target: Epidermal growth factor receptor (Homo sapiens) (UniProt P00533); conditions: at 1 µM
[6] = test system: Epidermal growth factor receptor (Homo sapiens), P00533 [L858R]; conditions: at 0.1 µM
Chain of Epidermal growth factor receptor (Homo sapiens), P00533 [L858R] (P00533 whole entry L858R): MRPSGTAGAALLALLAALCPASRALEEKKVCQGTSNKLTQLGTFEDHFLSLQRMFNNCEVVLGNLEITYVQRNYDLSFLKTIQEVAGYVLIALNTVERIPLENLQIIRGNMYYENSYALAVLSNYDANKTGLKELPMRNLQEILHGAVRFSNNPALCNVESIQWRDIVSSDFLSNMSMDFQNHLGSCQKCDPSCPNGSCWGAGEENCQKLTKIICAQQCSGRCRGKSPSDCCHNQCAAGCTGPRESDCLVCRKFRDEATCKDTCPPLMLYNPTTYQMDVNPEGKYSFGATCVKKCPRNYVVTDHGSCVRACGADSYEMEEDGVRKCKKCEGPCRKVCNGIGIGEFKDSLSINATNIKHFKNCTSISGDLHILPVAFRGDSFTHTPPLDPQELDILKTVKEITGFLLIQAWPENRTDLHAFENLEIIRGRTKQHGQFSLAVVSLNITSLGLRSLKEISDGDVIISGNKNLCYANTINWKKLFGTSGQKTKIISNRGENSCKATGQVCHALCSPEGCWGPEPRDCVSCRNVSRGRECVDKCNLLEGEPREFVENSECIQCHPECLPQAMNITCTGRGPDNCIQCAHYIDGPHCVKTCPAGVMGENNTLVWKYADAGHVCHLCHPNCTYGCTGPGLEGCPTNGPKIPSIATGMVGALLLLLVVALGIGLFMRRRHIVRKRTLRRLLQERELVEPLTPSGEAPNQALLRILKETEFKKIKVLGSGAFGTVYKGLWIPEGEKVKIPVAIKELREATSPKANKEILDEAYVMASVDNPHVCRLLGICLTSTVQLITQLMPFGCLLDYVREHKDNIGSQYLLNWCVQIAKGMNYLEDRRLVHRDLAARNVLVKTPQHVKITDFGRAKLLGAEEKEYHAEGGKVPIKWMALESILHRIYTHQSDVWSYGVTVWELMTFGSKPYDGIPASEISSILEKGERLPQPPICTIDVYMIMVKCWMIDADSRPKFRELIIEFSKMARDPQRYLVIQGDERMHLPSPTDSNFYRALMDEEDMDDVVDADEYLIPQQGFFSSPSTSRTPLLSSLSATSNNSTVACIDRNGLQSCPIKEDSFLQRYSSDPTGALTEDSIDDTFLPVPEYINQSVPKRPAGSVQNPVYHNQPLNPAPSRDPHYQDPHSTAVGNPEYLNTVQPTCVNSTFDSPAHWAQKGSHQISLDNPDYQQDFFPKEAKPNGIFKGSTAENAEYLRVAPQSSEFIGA

[7] = test system: Epidermal growth factor receptor (Homo sapiens), P00533 [L858R]; conditions: at 1 µM
[8] = test system: Epidermal growth factor receptor (Homo sapiens), P00533 [L861Q]; conditions: at 0.1 µM
[9] = test system: Epidermal growth factor receptor (Homo sapiens), P00533 [L861Q]; conditions: at 1 µM
[10] = test system: Epidermal growth factor receptor (Homo sapiens), P00533 [T790M]; conditions: at 0.1 µM
Chain of Epidermal growth factor receptor (Homo sapiens), P00533 [T790M] (P00533 whole entry T790M): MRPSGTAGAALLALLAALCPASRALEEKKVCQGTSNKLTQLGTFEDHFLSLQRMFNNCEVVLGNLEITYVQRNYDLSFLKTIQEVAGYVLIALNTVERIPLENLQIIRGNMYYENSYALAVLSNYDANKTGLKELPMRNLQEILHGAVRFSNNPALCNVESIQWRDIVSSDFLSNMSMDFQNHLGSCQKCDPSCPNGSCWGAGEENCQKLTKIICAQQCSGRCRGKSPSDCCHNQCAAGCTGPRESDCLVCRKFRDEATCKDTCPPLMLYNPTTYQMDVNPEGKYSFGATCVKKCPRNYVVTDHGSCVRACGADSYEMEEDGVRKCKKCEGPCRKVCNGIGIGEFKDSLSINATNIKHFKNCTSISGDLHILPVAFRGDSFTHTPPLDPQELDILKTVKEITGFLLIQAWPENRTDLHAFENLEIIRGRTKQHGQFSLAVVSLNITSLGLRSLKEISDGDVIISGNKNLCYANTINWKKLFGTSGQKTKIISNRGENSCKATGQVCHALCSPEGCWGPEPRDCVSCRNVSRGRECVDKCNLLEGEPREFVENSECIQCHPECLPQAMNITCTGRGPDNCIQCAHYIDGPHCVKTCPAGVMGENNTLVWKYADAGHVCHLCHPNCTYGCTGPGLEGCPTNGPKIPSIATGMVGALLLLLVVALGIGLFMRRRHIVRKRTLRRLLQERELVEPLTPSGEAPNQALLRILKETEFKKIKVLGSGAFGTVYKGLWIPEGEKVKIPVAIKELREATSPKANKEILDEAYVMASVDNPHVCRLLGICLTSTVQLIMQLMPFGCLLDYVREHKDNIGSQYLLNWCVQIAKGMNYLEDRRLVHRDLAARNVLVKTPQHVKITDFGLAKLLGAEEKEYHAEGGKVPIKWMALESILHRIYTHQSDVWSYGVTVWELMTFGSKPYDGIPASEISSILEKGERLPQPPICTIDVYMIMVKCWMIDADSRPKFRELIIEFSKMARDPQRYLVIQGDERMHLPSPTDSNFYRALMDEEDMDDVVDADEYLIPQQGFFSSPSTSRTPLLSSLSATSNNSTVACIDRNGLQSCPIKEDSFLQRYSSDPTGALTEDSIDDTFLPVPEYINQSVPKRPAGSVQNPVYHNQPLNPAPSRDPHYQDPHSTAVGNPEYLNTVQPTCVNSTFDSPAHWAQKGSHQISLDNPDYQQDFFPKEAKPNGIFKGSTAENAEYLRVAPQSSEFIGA

[11] = test system: Epidermal growth factor receptor (Homo sapiens), P00533 [T790M]; conditions: at 1 µM
[12] = test system: Epidermal growth factor receptor (Homo sapiens), P00533 [L858R,T790M]; conditions: at 0.1 µM
Chain of Epidermal growth factor receptor (Homo sapiens), P00533 [L858R,T790M] (P00533 whole entry T790M/L858R, looked up): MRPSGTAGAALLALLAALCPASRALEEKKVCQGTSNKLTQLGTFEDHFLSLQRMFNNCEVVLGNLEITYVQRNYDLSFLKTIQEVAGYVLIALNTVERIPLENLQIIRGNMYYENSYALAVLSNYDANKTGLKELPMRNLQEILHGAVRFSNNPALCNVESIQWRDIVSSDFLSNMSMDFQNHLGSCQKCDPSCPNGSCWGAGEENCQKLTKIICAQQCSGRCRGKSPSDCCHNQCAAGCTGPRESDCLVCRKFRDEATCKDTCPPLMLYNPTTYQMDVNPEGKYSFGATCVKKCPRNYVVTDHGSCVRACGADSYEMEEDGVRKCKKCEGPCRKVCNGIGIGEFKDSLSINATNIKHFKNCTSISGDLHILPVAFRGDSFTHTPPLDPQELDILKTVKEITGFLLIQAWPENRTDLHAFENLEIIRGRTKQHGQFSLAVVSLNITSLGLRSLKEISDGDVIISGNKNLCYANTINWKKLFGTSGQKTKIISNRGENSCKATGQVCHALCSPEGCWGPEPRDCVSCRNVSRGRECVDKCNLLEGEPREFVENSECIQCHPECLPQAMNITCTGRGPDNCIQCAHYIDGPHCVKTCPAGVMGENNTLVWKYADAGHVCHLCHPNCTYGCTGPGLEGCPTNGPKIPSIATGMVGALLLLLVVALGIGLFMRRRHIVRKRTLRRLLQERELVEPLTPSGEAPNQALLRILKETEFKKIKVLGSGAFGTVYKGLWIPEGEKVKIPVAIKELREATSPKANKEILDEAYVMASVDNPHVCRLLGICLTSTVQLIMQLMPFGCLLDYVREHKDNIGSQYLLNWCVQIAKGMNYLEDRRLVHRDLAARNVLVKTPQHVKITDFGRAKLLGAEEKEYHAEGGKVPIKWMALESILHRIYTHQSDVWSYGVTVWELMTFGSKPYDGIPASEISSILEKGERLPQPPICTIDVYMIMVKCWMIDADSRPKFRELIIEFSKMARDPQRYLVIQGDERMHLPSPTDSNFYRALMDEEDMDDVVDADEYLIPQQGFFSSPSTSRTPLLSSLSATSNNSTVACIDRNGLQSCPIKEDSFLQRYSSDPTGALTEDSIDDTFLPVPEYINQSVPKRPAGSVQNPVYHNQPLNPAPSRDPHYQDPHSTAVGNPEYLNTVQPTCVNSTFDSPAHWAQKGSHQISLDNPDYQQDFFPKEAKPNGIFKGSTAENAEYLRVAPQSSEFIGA

[13] = test system: Epidermal growth factor receptor (Homo sapiens), P00533 [L858R,T790M]; conditions: at 1 µM
[14] = molecular target: Ephrin type-A receptor 2 (Homo sapiens) (UniProt P29317); conditions: at 0.1 µM
Chain of Ephrin type-A receptor 2 (Homo sapiens) (P29317 whole entry): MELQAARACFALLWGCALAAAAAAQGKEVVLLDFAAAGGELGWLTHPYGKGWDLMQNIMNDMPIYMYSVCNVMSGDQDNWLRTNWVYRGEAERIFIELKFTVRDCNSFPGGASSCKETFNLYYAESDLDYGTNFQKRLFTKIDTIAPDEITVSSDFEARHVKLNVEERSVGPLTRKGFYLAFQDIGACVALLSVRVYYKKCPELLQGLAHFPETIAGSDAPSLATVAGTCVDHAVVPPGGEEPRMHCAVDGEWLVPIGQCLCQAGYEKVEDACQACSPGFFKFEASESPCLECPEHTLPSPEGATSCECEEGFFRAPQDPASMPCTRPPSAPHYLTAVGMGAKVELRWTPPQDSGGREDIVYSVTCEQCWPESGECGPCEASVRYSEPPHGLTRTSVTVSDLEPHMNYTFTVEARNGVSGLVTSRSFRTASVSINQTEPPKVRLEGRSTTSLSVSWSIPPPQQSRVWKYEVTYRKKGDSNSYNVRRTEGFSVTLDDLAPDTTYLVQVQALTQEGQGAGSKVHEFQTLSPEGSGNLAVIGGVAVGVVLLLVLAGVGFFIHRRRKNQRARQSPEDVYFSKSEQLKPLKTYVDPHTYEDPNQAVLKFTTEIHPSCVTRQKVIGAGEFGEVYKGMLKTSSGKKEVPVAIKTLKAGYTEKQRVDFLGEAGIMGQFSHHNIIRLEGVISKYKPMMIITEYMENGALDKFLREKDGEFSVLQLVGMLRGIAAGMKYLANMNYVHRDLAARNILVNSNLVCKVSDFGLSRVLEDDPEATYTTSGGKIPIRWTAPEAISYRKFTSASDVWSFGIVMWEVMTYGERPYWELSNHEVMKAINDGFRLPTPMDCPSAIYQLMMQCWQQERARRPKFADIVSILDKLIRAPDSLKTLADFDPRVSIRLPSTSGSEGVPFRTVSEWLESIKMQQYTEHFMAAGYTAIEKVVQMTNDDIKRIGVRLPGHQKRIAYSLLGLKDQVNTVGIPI

[15] = molecular target: Ephrin type-A receptor 2 (Homo sapiens) (UniProt P29317); conditions: at 1 µM
[16] = molecular target: T2, Ephrin type-A receptor 3 (Homo sapiens) (UniProt P29320); conditions: at 0.1 µM
T2 sequence (whole entry): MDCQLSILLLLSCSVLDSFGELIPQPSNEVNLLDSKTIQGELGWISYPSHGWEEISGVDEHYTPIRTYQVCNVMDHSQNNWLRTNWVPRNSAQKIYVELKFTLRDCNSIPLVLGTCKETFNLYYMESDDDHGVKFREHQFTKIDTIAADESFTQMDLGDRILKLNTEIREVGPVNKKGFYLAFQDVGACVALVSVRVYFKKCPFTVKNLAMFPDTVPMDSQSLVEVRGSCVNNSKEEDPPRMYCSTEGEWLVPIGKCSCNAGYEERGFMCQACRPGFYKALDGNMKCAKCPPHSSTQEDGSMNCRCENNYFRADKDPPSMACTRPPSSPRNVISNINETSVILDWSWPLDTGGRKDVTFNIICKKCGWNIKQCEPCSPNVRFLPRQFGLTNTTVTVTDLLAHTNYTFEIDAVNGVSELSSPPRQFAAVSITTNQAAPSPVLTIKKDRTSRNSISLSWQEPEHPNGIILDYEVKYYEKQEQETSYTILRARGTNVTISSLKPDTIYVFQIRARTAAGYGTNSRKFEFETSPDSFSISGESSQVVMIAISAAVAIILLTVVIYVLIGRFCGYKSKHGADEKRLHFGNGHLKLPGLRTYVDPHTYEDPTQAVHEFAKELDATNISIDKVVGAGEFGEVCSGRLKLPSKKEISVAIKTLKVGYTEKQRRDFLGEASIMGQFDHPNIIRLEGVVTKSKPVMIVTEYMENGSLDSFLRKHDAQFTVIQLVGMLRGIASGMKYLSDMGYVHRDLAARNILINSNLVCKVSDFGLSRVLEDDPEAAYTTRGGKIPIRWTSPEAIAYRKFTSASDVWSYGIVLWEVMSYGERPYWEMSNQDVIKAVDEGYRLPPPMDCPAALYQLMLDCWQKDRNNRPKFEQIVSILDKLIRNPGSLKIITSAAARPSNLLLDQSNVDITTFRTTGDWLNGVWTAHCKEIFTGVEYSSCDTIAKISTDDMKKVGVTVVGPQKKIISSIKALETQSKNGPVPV

[17] = molecular target: T2, Ephrin type-A receptor 3 (Homo sapiens); conditions: at 1 µM
[18] = molecular target: Ephrin type-A receptor 4 (Homo sapiens) (UniProt P54764); conditions: at 0.1 µM
[19] = molecular target: Ephrin type-A receptor 4 (Homo sapiens) (UniProt P54764); conditions: at 1 µM
[20] = molecular target: T3, Ephrin type-B receptor 2 (Homo sapiens) (UniProt P29323); conditions: at 0.1 µM;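 further: reported as mean inhibition of EPHB2, from the GSK PKIS dataset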
T3 sequence (whole entry): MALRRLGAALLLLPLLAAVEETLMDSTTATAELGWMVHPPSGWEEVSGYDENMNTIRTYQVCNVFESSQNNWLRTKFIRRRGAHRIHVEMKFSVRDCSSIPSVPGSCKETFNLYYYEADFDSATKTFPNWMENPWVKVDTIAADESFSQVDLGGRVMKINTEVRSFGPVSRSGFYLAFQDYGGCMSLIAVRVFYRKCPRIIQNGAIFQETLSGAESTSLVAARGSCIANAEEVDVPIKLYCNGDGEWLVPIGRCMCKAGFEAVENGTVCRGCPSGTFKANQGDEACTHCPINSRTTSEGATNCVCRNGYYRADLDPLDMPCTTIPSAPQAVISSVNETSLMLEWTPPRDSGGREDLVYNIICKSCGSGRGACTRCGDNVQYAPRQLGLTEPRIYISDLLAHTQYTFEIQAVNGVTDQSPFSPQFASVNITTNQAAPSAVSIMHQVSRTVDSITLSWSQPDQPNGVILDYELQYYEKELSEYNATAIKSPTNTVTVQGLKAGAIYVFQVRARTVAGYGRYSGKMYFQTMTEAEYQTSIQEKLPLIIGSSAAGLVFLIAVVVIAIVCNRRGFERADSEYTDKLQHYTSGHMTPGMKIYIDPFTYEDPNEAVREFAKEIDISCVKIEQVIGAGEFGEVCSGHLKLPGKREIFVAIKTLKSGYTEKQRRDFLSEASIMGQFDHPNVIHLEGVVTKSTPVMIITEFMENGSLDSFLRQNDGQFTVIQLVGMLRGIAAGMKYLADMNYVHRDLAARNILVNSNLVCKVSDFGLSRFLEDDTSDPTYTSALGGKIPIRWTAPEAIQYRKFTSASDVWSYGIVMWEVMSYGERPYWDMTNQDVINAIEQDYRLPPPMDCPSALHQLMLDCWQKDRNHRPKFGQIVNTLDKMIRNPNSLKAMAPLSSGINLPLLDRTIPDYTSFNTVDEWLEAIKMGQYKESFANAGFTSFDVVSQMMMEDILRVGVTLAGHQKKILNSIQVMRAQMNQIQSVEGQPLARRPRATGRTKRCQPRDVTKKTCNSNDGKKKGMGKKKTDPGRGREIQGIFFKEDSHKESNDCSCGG

Chain of Tyrosine-protein kinase CSK (Homo sapiens) (P41240 2-450 limits assumed): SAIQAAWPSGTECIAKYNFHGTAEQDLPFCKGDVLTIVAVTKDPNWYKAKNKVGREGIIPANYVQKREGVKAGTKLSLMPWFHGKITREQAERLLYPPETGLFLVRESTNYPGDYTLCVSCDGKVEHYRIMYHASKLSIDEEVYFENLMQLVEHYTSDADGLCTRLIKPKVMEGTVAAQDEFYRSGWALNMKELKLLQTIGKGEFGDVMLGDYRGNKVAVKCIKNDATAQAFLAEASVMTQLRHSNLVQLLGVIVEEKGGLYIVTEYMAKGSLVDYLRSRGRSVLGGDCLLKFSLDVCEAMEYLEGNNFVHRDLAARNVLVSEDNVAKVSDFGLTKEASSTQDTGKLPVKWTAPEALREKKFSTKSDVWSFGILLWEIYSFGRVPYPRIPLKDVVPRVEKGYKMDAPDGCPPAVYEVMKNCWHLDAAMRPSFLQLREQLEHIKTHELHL

Compound	inhibition [1] [%]	inhibition [2] [%]	inhibition [3] [%]	inhibition [4] [%]	inhibition [5] [%]	inhibition [6] [%]	inhibition [7] [%]	inhibition [8] [%]	inhibition [9] [%]	inhibition [10] [%]	inhibition [11] [%]	inhibition [12] [%]	inhibition [13] [%]	inhibition [14] [%]	inhibition [15] [%]	inhibition [16] [%]	inhibition [17] [%]	inhibition [18] [%]	inhibition [19] [%]	inhibition [20] [%]
COc1cc(C)c(NC(=O)CN(C)C)cc1Nc1nc(Nc2cccc(F)c2C(N)=O)c2cc[nH]c2n1	-0.35	2.03	0.4	-1.1	5.3	1.75	6.19	2.96	5	5.98	30.3	14.3	54.2	0.91	-1.18	3.57	1.85	6.35	-1.05	4.98
Nc1nc(-c2ccccn2)c(-c2ccc3ncccc3n2)s1	4.7	3.14	-1.29	1.32	1.23	3.43	2.31	1.79	4.31	1.91	1.67	2.24	1.13	0.85	0.89	2.58	3.28	7.9	8.8	5.32
Cc1ccc(NC(=O)c2ccnc(N3CCCC3)c2)cc1-c1ccc(C(=O)NCC2CC2)cc1	-0.29	3.77	22.6	-4.33	-3.35	-1.08	-0.58	2.11	-3.41	1.68	0.9	-0.13	2.67	-2.27	-2.02	-0.85	-0.25	7.04	5.58	4.55
c1cnn2ncc(-c3ccnc(Nc4ccc5c(c4)OCCO5)n3)c2c1	14.9	2.85	2.07	1.88	4.28	3.09	11	3.71	5.7	2.81	2.42	2.19	7.05	2.91	5.71	7.54	5.48	12	28.2	12.1
CS(=O)(=O)Nc1ccc(N/C=C2\C(=O)Nc3ccccc32)cc1	-6.43	0.64	0.83	0.27	1.45	-0.02	-5.94	0.35	-1.41	-1.68	-1.95	0.26	-4.58	-2.34	-1.5	-5.95	-4.36	-6.81	-2.53	-6.42
